Where “and” joins values, the source holds several entries; their conditions need not be identical. Equal entries are not always repeated. Out of some 5,500 compounds screened, about 2,000 (36%) were called active. Not shown: some 18% with an inconclusive outcome. No stated cut-off is given here; in the data, active means normalized growth mostly below about 0.91 (no sharp cut-off); inconclusive means no clear call, values can overlap the other calls; inactive means mostly above about 0.92. The list shows a part of the results.
Assay: chemical genetic growth profiling, strain panel (AID 1159580);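 further: tested at 20 µM; growth read once vehicle control cultures reached saturation at 30 °C; 1 = growth at the plate median or of vehicle wells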
Conditions: S. cerevisiae deletion strains, growth OD

Measured: normalized growth

CN1CCN2c3ccccc3Cc3ccccc3C2C1 (stereo unspecified)
inactive: locus YAL013W, strain DEP1, stronger effect = lower value 1.01 and 0.984 | locus YAL021C, strain ccr4, stronger effect = lower value 0.97 | locus YAL026C, strain drs2, stronger effect = lower value 0.999 | locus YAL030W, strain snc1, stronger effect = lower value 1 | locus YAL040C, strain CLN3, stronger effect = lower value 1.01 | locus YBL061C, strain skt5, stronger effect = lower value 0.998 | locus YBR009C, strain hhf1, stronger effect = lower value 0.987 | locus YBR021W, strain FUR4, stronger effect = lower value 0.992 | locus YBR023C, strain chs3, stronger effect = lower value 0.994 | locus YBR171W, strain sec66, stronger effect = lower value 1.02 | locus YBR229C, strain ROT2, stronger effect = lower value 1.01 | locus YBR231C, strain swc5, stronger effect = lower value 0.996 | locus YBR279W, strain paf1, stronger effect = lower value 1 | locus YCL011C, strain gbp2, stronger effect = lower value 1 | locus YCL016C, strain dcc1, stronger effect = lower value 0.994 | locus YCL029C, strain bik1, stronger effect = lower value 0.99 | locus YCL061C, strain MRC1 (second series), stronger effect = lower value 0.995 | locus YCL061C, strain MRC1, stronger effect = lower value 0.999 | locus YCL069W, strain vba3, stronger effect = lower value 0.998 | locus YCR088W, strain abp1, stronger effect = lower value 1 | locus YDL005C, strain med2, stronger effect = lower value 1.01 | locus YDL035C, strain GPR1, stronger effect = lower value 1.03 | locus YDL040C, strain nat1, stronger effect = lower value 1 | locus YDL074C, strain BRE1, stronger effect = lower value 1.03 | locus YDL101C, strain DUN1, stronger effect = lower value 1.02 | locus YDL134C, strain PPH21, stronger effect = lower value 1.01 | locus YDL185W, strain tfp1, stronger effect = lower value 0.982 | locus YDL192W, strain arf1, stronger effect = lower value 0.989 | locus YDR001C, strain nth1, stronger effect = lower value 1.01 | locus YDR069C, strain doa4, stronger effect = lower value 0.986 | locus YDR101C, strain arx1, stronger effect = lower value 0.985 | locus YDR137W, strain rgp1, stronger effect = lower value 1.01 | locus YDR150W, strain NUM1, stronger effect = lower value 1.01 and 0.988 | locus YDR159W, strain sac3, stronger effect = lower value 0.988 | locus YDR162C, strain NBP2, stronger effect = lower value 1.05 | locus YDR195W, strain ref2 0.972 | locus YDR297W, strain sur2, stronger effect = lower value 1.01 | locus YDR318W, strain mcm21, stronger effect = lower value 0.979 | locus YDR334W, strain swr1, stronger effect = lower value 1 | locus YDR335W, strain msn5, stronger effect = lower value 1 | locus YDR363W, strain ESC2, stronger effect = lower value 0.983 | locus YDR388W, stronger effect = lower value 0.99 | locus YDR392W, strain spt3, stronger effect = lower value 0.881 | locus YDR502C, strain sam2, stronger effect = lower value 0.982 | locus YEL003W, strain gim4, stronger effect = lower value 0.997 | locus YEL037C, strain rad23, stronger effect = lower value 1 | locus YEL061C, strain CIN8 (second series), stronger effect = lower value 1.01 | locus YEL061C, strain CIN8, stronger effect = lower value 1.01 | locus YER002W, strain NOP16, stronger effect = lower value 0.998 | locus YER015W, strain faa2, stronger effect = lower value 1 | locus YER016W, strain bim1, stronger effect = lower value 0.991 | locus YER110C, stronger effect = lower value 0.985 | locus YER111C, strain swi4, stronger effect = lower value 0.993 | locus YER155C, strain BEM2 (second series), stronger effect = lower value 0.978 | locus YER155C, strain BEM2, stronger effect = lower value 1.01 | locus YER167W, strain BCK2, stronger effect = lower value 1.02 | locus YFR010W, strain ubp6, stronger effect = lower value 1.01 | locus YGL078C, strain dbp3, stronger effect = lower value 0.981 | locus YGL086W, strain mad1, stronger effect = lower value 0.988 | locus YGL167C, strain pmr1, stronger effect = lower value 1 | locus YGL173C, strain kem1, stronger effect = lower value 1.01 | locus YGL227W, strain vid30, stronger effect = lower value 1.01 | locus YGL240W, strain doc1, stronger effect = lower value 0.979 | locus YGL248W, strain PDE1, stronger effect = lower value 1.01 | locus YGL253W, strain hxk2, stronger effect = lower value 1.01 | locus YGR078C, strain PAC10, stronger effect = lower value 1.03 and 1.01 | locus YGR135W, strain pre9, stronger effect = lower value 0.977 | locus YGR229C, strain SMI1, stronger effect = lower value 1.01 and 0.95 | locus YGR252W, strain gcn5, stronger effect = lower value 0.964 | locus YHR013C, strain ard1, stronger effect = lower value 0.939 | locus YHR027C, strain rpn1, stronger effect = lower value 1 | locus YHR030C, strain SLT2, stronger effect = lower value 1.01 and 0.992 | locus YHR079C, strain IRE1 (second series), stronger effect = lower value 0.987 | locus YHR079C, strain IRE1, stronger effect = lower value 0.987 | locus YHR094C, strain hxt1, stronger effect = lower value 0.989 | locus YHR129C, strain ARP1, stronger effect = lower value 1.01 | locus YHR142W, strain chs7, stronger effect = lower value 0.997 | locus YHR200W, strain rpn10, stronger effect = lower value 0.995 | locus YIL066C, strain RNR3, stronger effect = lower value 1.02 | locus YIL073C, strain SPO22, stronger effect = lower value 1.01 | locus YIL125W, strain kgd1, stronger effect = lower value 0.989 | locus YIR030C, strain dcg1, stronger effect = lower value 0.984 | locus YJL092W, strain hpr5, stronger effect = lower value 1 | locus YJL095W, strain BCK1 (second series), stronger effect = lower value 0.999 | locus YJL095W, strain BCK1, stronger effect = lower value 1.01 and 0.988 | locus YJL115W, strain asf1, stronger effect = lower value 1 | locus YJL129C, strain trk1, stronger effect = lower value 0.99 | locus YJL134W, strain LCB3, stronger effect = lower value 1.01 | locus YJL154C, strain vps35, stronger effect = lower value 1 | locus YJL164C, strain tpk1, stronger effect = lower value 0.978 | locus YJL166W, strain qcr8, stronger effect = lower value 0.987 | locus YJL168C, strain set2, stronger effect = lower value 0.991 | locus YJL187C, strain SWE1 (second series), stronger effect = lower value 1.01 | locus YJL187C, strain SWE1, stronger effect = lower value 1 | locus YJR043C, strain POL32, stronger effect = lower value 1 | locus YJR066W, strain TOR1, stronger effect = lower value 0.932

Reference: PubChem BioAssay AID1159580 (chemical genetic matrix, 2015)
